# Screening results (PubChem)
# TDP1 cell noCPT: qHTS for Inhibitors of human tyrosyl-DNA phosphodiesterase 1 (TDP1): qHTS in cells in absence of CPT; DT40 Tdp1-/- hTDP1 cells, no CPT, ATP luminescence, 48 h; Potency, µM (doses to about 46.2 µM), actives largely listed as inhibitors; 420,000 compounds, 15% hits; AID 686978, 2013; further: nearly all actives have a fitted effect of over 55% in size
#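 Growth of hTDP1-complemented DT40 Tdp1-knockout cells is measured by ATP luminescence after at least 48 hr compound exposure at 37 °C, with DMSO substituting for the 20 nM CPT used in the parallel screen.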
# ClpP mod: qHTS Assay for Activators of ClpP. Potency, µM (titrated, usually from 57.5 µM). 340,000 compounds, 1.9% hits. purified B. subtilis ClpP, FRET peptide cleavage, 20 min. AID 651965, 2013; active means well fitted falling curve with a large enough effect; inconclusive means small, poorly fitted or top-dose-only effect; inactive means no such curve, though single readings can be large or run the other way; further: the source files actives as falling curves though it sought activators and does not explain the sign; nearly all actives have a fitted effect of over 65% in size
#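 Buffer: 100 mM Tris/HCl pH8, 100 mM KCl, 0.05% low protease BSA, 2.5% glycerol, 0.01% Tween-20. ClpP 10 microg/mL final; 20 min RT; delta FRET normalized to ADEP and DMSO controls.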
# TDP1 block: TDP1 (human) enzyme inhibition; 350,000 compounds, 0.28% hits; Q9NUW8; recombinant TDP1, AlphaScreen DNA substrate cleavage; Potency, µM (highest dose often 130 µM), most hits filed as inhibitors; further: nearly all actives have a fitted effect of over 40% in size
#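 Signal: AlphaScreen proximity between streptavidin donor and anti-FITC acceptor beads on intact substrate. Reaction: Tdp1 1 nM, substrate 15 nM final, 5 min RT after 15 min compound preincubation.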
# DT40 TDP1 CPT: DT40-hTDP1 cell growth loss with CPT | chicken DT40 Tdp1-/-;hTDP1 cells + 20 nM CPT, ATP luminescence, 48 h | Potency, µM (titrated, usually from 46.2 µM), hits mostly inhibitors | 420,000 compounds, 12% hits; further: nearly all actives have a fitted effect of over 55% in size
#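 Cell growth measured by CellTiter-Glo luminescence after a minimum 48 h, 37 C compound exposure with 20 nM CPT in Tdp1-knockout DT40 cells stably expressing hTDP1, seeded 400/well; qHTS titration format.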
# Hits are given with their value; - = inactive; ? = inconclusive; . = no result given; ! = not active in a repeat; [ ] = another dose, or the depositor's remark. A selection: hits, their analogues and other compounds. The true share with any hit is near 17%. Unless noted, the call rests on the fitted dose curve; in most records, active means well fitted curve in the direction sought with a large enough effect; inconclusive means small, poorly fitted or top-dose-only effect, or another doubt; inactive means no such curve, though single readings can be large; an effect the other way counts as inactive or inconclusive.
SMILES,TDP1 cell noCPT,ClpP mod,TDP1 block,DT40 TDP1 CPT
CC1(C)C(=O)C=C(N2CCCCC2)c2ccccc21,?,-,.,?
COc1ccc(C)cc1NC(=O)Nc1ccncc1,-,-,-,-
N#Cc1ccccc1S(=O)(=O)N1CCN(Cc2cccs2)CC1,-,-,.,-
CCOc1ccc(NC(=O)C2CCN(S(=O)(=O)c3c(C)noc3/C=C/c3cccs3)CC2)cc1,?,-,-,?
Cc1nc(N2C(=O)c3oc4ccccc4c(=O)c3C2c2ccccc2F)sc1C (centres undefined),-,-,-,-
CC1CCCN(C(=O)COC(=O)C2=COCCO2)C1 (centres undefined),-,.,-,-
C(=C\c1ccccc1)/CN1CCN(C(c2ccccc2)c2ccccc2)CC1,?,-,-,?
CC1(Oc2ccccc2-c2ccno2)CCN(Cc2csc3ccccc23)C1 (centres undefined),?,?,.,18µM
CCCC(=O)Nc1ccc(NC(=O)CCc2ccccc2)cn1,16µM,-,-,16µM
Cc1cc(C)n(CCNC(=O)CC2C(=O)NCCN2CC2CCCCC2)n1 (centres undefined),-,.,-,-
Cc1cc(C(=O)N(C2CCCCC2)C2CCCCC2)no1,8.2µM,-,-,13µM
COc1ccc(CCNC(=O)c2cc3c(-c4ccccc4F)nn(C)c3s2)c(OC)c1,5.8µM,-,-,6.5µM
O=C(Nc1ccc(N2CCOCC2)cc1)c1csc([C@H]2C[C@H](O)[C@@H](CO)O2)n1,-,-,.,-
O=C(c1ccc2c(c1)N(Cc1ccccc1F)C(=O)c1ccccc1S2(=O)=O)N1CCCCC1,16µM,-,-,?
Cc1cc(Sc2nc(N)ncc2[N+](=O)[O-])ncn1,1.3µM,.,.,0.73µM
CC1=C(C(=O)OCc2ccccc2)C(c2ccccc2[N+](=O)[O-])NC(=O)N1C (centres undefined),23µM,-,-,?
Cc1noc(C(=O)N2CCN(c3ccccc3)CC2)c1Cl,-,-,.,-
Cc1ccc2[nH]c(=O)c(CN(Cc3cccnc3)Cc3nnnn3CCN3CCOCC3)cc2c1,21µM,-,-,?
COc1cccc(C(O)c2nc(-c3cccc(F)c3)cs2)c1 (centres undefined),?,-,.,?
Cc1cc(C)c(C(=O)CC(=O)c2ccccc2Cl)c(O)c1,10µM,?,.,16µM
COc1ccc(NC(=O)c2c(C)oc3ccc(O)c(CN4CCOCC4)c23)cc1,-,-,-,-
O=C(CNc1cc(S(=O)(=O)N2CCOCC2)ccc1N1CCCC1)Nc1ccc(Cl)cc1,18.4µM,-,.,18.4µM
OC(c1cccnc1)c1nc(/C=C/c2ccc(C(F)(F)F)cc2)cs1 (centres undefined),2.6µM,?,.,21µM
COc1ccc(-c2noc(CSc3nnc(-c4ccncc4)n3-c3ccccc3)n2)cc1,23µM,-,-,16µM
O=C(CC1SC(N2CCOCC2)=NC1=O)Nc1cccc(C(F)(F)F)c1 (centres undefined),-,-,-,-
SMILES,TDP1 cell noCPT,ClpP mod,TDP1 block,DT40 TDP1 CPT
COc1cc(/C=C/C(=O)OCC(=O)Nc2c(C)n(C)n(-c3ccccc3)c2=O)cc(OC)c1OC,-,-,-,-
CCS(=O)(=O)N1CCC(c2nc(-c3ccc(C(F)(F)F)cc3)no2)CC1,14µM,-,-,8.9µM
CSc1ccc2c(c1)N(CCC1CCCCN1C)c1ccccc1S2 (centres undefined),16µM,-,-,15µM
CC(C)OC(=O)c1ccc2ccc(-c3ccccc3)nc2c1,16µM,-,.,?
O=C(Cc1cccc2ccccc12)NCC(=O)N1CCN(Cc2cccc(C(F)(F)F)c2)CC1,10.3µM,-,-,10.3µM
O=C1c2cccc3cc([N+](=O)[O-])cc(c23)C(=O)N1CCN1CCCC1,0.13µM,.,-,0.21µM
COc1cccc(CC(=O)Nc2ncc(C)s2)c1,15µM,.,-,8.2µM
CC[C@]12c3[nH]c4ccc(Cl)cc4c3CCN1C(=O)[C@@H](CC(=O)NC/C=C(\C)CCC=C(C)C)C[C@@H]2C(=O)N1CCN(C(=O)C2CC2)CC1,20.6µM,-,-,?
CN(CC(=O)Nc1ccc(S(=O)(=O)N2CCCC2)cc1)Cc1cccc(Cl)c1Cl,?,-,-,16.4µM
Cc1nc2ccc(NC(=O)N3CCOCC3)cc2nc1C,-,-,-,-
CC1(C)S[C@@H]2[C@H](NC(=O)[C@H](N)c3ccccc3)C(=O)N2[C@H]1C(=O)OC1OC(=O)c2ccccc21 (some centres undefined),8.2µM,-,.,12µM
CO[C@H]1[C@H](NC(=O)c2cccs2)c2ccccc2C12CCN(Cc1cccn1-c1cccnc1)CC2,-,.,.,-
Cc1cc(=O)oc2cc(OCC(=O)Nc3c(C)n(C)n(-c4ccccc4)c3=O)c(Cl)cc12,-,31.6µM,-,-
O=C1[C@@H]2Cc3c([nH]c4ccccc34)C(c3ccc([N+](=O)[O-])cc3)N2C(=O)CN1C1CC1 (some centres undefined),4.6µM,-,.,2.6µM
O=C(c1cccn2c(=O)c3ccc(Cl)cc3nc12)N1CCN(Cc2ccc3c(c2)OCO3)CC1,18.4µM,22.4µM,-,?
Cn1c(SCC(=O)N2CCN(c3ccccc3)CC2)nnc1-c1ccncc1,-,-,-,-
O=C(NCCc1cccs1)Nc1nnc([C@H]2C[C@H](O)[C@@H](CO)O2)s1,-,-,.,-
NS(=O)(=O)c1ccc(CCNC(=O)CN2CCN(Cc3cccc(C(F)(F)F)c3)CC2)cc1,23µM,.,-,23µM
CSc1ccc(CN2CCC2(C)C(=O)NCc2ccc3c(c2)OCO3)cc1 (centres undefined),?,-,.,15µM
COc1ccc(C(CNC(=O)c2cccc(S(=O)(=O)N3CCc4ccccc43)c2)N(C)C)cc1 (centres undefined),10µM,-,-,?
Cc1cc(C)nc(SCC(=O)Nc2ccc(S(=O)(=O)NC(C)(C)C)cc2)n1,14.6µM,-,-,16.4µM
Cc1cc(CNC(=O)c2cc(-c3ccccc3)nc3ccccc23)nn1C,21µM,-,-,?
CCN(CC)CCOC(=O)c1ccc(N/C=C(/C#N)c2nc(-c3cc4ccccc4oc3=O)cs2)cc1,2.3µM,-,.,1.2µM
CCC(Cc1ccccc1)NC(=O)Cn1ncc2c3ccccc3n(Cc3ccc(F)cc3)c2c1=O (centres undefined),8.2µM,?,-,8.2µM
COc1ccc(NS(=O)(=O)c2cc(NC(=O)Cc3cccs3)ccc2C)cc1,-,-,-,-
SMILES,TDP1 cell noCPT,ClpP mod,TDP1 block,DT40 TDP1 CPT
O=C(NCc1cccnc1)c1cc(C2CCCN(C(=O)c3ccccn3)C2)on1 (centres undefined),-,-,.,-
COCC(=O)Nc1cc(C)cn(Cc2ccccc2Cl)c1=O,-,-,.,-
CS(=O)(=O)N1CCc2cc(C(=O)N3CCN(c4cccc(Cl)c4)CC3)ccc21,18µM!,-,-,16µM
COc1ccc(S(=O)(=O)N2CCc3ccccc32)cc1C(=O)N1CCOCC1,-,.,-,-
N#C/C(=C\c1ccc(OCc2ccc(Cl)cc2Cl)cc1)c1nc2ccccc2[nH]1,20.6µM,-,-[12.3 µM],16.4µM
COc1ccc(Br)cc1CNC(=O)c1ccc2c(c1)nc1n2CCCCC1,16.4µM,-,-,?
COc1cc(/C=C(\C(=O)O)c2ccc(S(=O)(=O)N3CCCC3)s2)ccc1OCCC(C)C,?,-,.,23µM
COc1cc(OC)cc(C(=O)OCC(=O)N(C)c2ccccc2)c1,-,.,-,-
CCCCC(=O)N(C)c1c(C)nc2ccc(C(=O)N(C)CCN(C)C)cn12,-,-,.,-
Cc1ccc2oc(=O)c3cc(C(=O)NCCCN4CCc5ccccc5C4)sc3c2c1,?,-,-,18.4µM
